These results are taken from PubChem BioAssay (NCI).

Some test systems named below: T-47D breast; BT-549 breast; MDA-MB-435 melanoma; SW-620 colon; MCF7 breast; HCT-116 colon; HCC-2998 colon; KM12 colon.
Common to all, as to test: NCI-60 one-dose screen, 48 h (100 = growth as untreated, 0 = no growth, -100 = all killed)
Holding throughout (details): 10 µM unless noted

Each structure is given as a SMILES string. Compounds without any hit were thinned out: in the full panel of roughly 83,000, 20% have a hit.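 For each line, cells grew in 96-well plates with the test compound present at a single concentration for 48 hours.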 Values without a mark were called inactive. The source made the active and inactive calls. The calls were made as follows: active = growth percent below 10; inactive = the rest.

For the molecule `CCOC(=O)C1C(=O)NC(C(=O)OCC)(C(=O)OCC)C1CC` (stereo not given), the growth with T-47D breast is 109%; in the assay with BT-549 breast, 112%; with MDA-MB-435 melanoma, 115%; with SW-620 colon it was 115%; with MCF7 breast, 104%; in the assay with HCT-116 colon, 110%. The values for the growth with HCC-2998 colon and in the assay on KM12 colon were 108% and 112%, respectively.

For `N#Cc1c(-c2ccccc2)cc(-c2ccccc2)n(CCC(=O)O)c1=O`, the growth with T-47D breast was 44.1%; with BT-549 breast, 27.2%; in the assay with MDA-MB-435 melanoma it was -9.89% (active); with SW-620 colon it was 37.3%; in the assay with MCF7 breast it was 35%; in the assay with HCT-116 colon it was 40%. Moreover, the growth is 74.3% with HCC-2998 colon and 34.5% in the assay on KM12 colon.

In the case of `O=C(/C=C(\Nc1ccccc1)c1ccccc1)c1cn(-c2ccc([N+](=O)[O-])cc2)nn1`, the growth is 96.4% in the assay with T-47D breast; 110% in the assay on BT-549 breast; 102% in the assay on MDA-MB-435 melanoma; 93.2% with SW-620 colon; 103% in the assay with MCF7 breast; 92.1% in the assay with HCT-116 colon. Besides, the results for the growth in the assay with HCC-2998 colon and with KM12 colon were 103% and 110%, respectively.

With `O=C(CNC(=O)c1cccc2ccccc12)Nc1ccccc1Cc1ccccc1`, the growth with T-47D breast was 37.7% [5 µM]; with BT-549 breast, 40.3% [5 µM]; in the assay on MDA-MB-435 melanoma, -8.01% [5 µM] (active); with SW-620 colon, 25.5% [5 µM]; in the assay on MCF7 breast it was 23.5% [5 µM]; with HCT-116 colon it was 14.6% [5 µM]. In addition, the growth with HCC-2998 colon is 87.1% [5 µM]; in the assay with KM12 colon, 36% [5 µM].

As for `CN[C@@H]1C(OC2[C@H](O[C@H]3[C@H](O)[C@@H](O)[C@H](N=C(N)N)[C@@H](O)[C@@H]3N=C(N)N)OC(C)[C@]2(O)CO)OC(CO)C(O)C1O` (stereo not given in full), the growth in the assay on T-47D breast was 111%; in the assay with BT-549 breast it was 112%; in the assay on MDA-MB-435 melanoma, 102%; in the assay on SW-620 colon, 104%; with MCF7 breast, 111%; with HCT-116 colon, 105%. In addition, the growth is 97.5% in the assay on HCC-2998 colon and 110% with KM12 colon.

In the case of `Clc1ccc(C2c3ccccc3-c3nccn32)c(Cl)c1` (stereo not given), the growth was 56.2% in the assay on T-47D breast; 83.8% in the assay on BT-549 breast; 89.6% with MDA-MB-435 melanoma; 85.4% in the assay on SW-620 colon; 80.5% with MCF7 breast; 49% with HCT-116 colon. The results for the growth with HCC-2998 colon and in the assay with KM12 colon were 99% and 79.2%, respectively.

As for `O=C(N/N=C/c1cccc(O)c1)c1ccc(C(F)(F)F)nc1Nc1cccc(C(F)(F)F)c1`, the growth in the assay on T-47D breast was 5.41% (active); in the assay on BT-549 breast it was 1.67% (active); in the assay with MDA-MB-435 melanoma, 51.2%; in the assay on SW-620 colon, 7.06% (active); in the assay on MCF7 breast, 3.77% (active); in the assay with HCT-116 colon it was -21.4% (active). The growth in the assay with HCC-2998 colon was 10.2%; in the assay with KM12 colon, 8.65% (active).

In the case of `O=C1/C(=C/c2cccc(Cl)c2)CCc2ccccc21`, the growth with T-47D breast was 101%; in the assay on BT-549 breast, 102%; with MDA-MB-435 melanoma it was 96.6%; in the assay with SW-620 colon it was 56.4%; in the assay on MCF7 breast, 50.5%; in the assay with HCT-116 colon, 93%. For the same molecule, the growth with HCC-2998 colon is 102%; in the assay on KM12 colon, 87.9%.

Regarding `CC(C)N(Cc1ccccc1)c1c(Cl)ssc1=O`, the growth in the assay on T-47D breast is 98.9%; in the assay on BT-549 breast, 90.9%; with MDA-MB-435 melanoma, 108%; in the assay with SW-620 colon, 110%; with MCF7 breast it was 101%; with HCT-116 colon it was 99.9%. Further, the values for the growth in the assay on HCC-2998 colon and with KM12 colon were 113% and 106%, respectively.

`CSc1nc2nc3c(nc2c(=O)n1C)C(=O)c1ccccc1C3=O`: the growth is -45.3% (active) in the assay on T-47D breast; -94.8% (active) in the assay on BT-549 breast; -83.6% (active) with MDA-MB-435 melanoma; -55.7% (active) with SW-620 colon; -62.2% (active) in the assay with MCF7 breast; -37.6% (active) with HCT-116 colon. Moreover, the growth was -70.1% (active) with HCC-2998 colon and -64.2% (active) in the assay with KM12 colon.

Regarding `C=CCN(/C=C/CN(CC=C)CC=C)CC=C`, the growth is 101% in the assay with T-47D breast; 100% with BT-549 breast; 105% in the assay with MDA-MB-435 melanoma; 102% in the assay on SW-620 colon; 97% in the assay with MCF7 breast; 102% with HCT-116 colon. Moreover, the growth with HCC-2998 colon was 110%; with KM12 colon, 105%.

In the case of `COc1cnc2c(c1)C(=O)c1c-2n(CCCNC(C)C)c(=O)c2cc(F)ccc12`, the growth in the assay with T-47D breast is -11.5% (active); with BT-549 breast, -17.9% (active); in the assay on MDA-MB-435 melanoma, -6.52% (active); in the assay with SW-620 colon, -8.49% (active); in the assay on MCF7 breast, -3% (active); in the assay with HCT-116 colon, -76.5% (active). Moreover, the growth with HCC-2998 colon is -49.8% (active); in the assay on KM12 colon, -17.7% (active).

On to `CCn1cnc(C[C@H](NC(=O)[C@H](CCCCNC(=O)Nc2cc(C(F)(F)F)cc(C(F)(F)F)c2)NC(=O)Nc2cc(C(F)(F)F)cc(C(F)(F)F)c2)C(=O)OC)c1`, for which the growth in the assay with T-47D breast was -62.8% [100 µM] (active); in the assay with BT-549 breast, -35.3% [100 µM] (active); with MDA-MB-435 melanoma it was -65.4% [100 µM] (active); with SW-620 colon it was -40.9% [100 µM] (active); in the assay with MCF7 breast, -47% [100 µM] (active); with HCT-116 colon, -100% [100 µM] (active). The growth in the assay on HCC-2998 colon is -20.8% [100 µM] (active); with KM12 colon, -43% [100 µM] (active).

As for `COC(=O)c1cc2oc(/C=N\NC(=O)c3cc4oc(C)c(C)c4[nH]3)cc2[nH]1`, the growth in the assay on T-47D breast was 90.2%; in the assay on BT-549 breast, 91.3%; in the assay on MDA-MB-435 melanoma it was 96.6%; in the assay with SW-620 colon, 108%; in the assay with MCF7 breast, 86.8%; in the assay on HCT-116 colon, 101%. In addition, the growth was 101% in the assay on HCC-2998 colon and 108% in the assay with KM12 colon.

Turning to `CCSc1nc(-c2cccs2)n2nc(-c3ccco3)cc2n1`, the growth in the assay with T-47D breast was 43.1%; in the assay with BT-549 breast, 113%; with MDA-MB-435 melanoma it was 111%; in the assay on SW-620 colon, 102%; in the assay with MCF7 breast, 32.9%; in the assay on HCT-116 colon it was 94.8%. The values for the growth with HCC-2998 colon and in the assay with KM12 colon were 105% and 82.5%, respectively.
